# Over roughly 39,000 sequences, “fluorescence intensity (a.u.)” has its median near 4,300; the highest 2% begin near 39,000. This is one part of a sample in which the highest values are shown more often than they occur.
# Biological target: T1, OsSMF1 (Oryza sativa, UniProt Q6ZLB0 1-436)
# T1 sequence: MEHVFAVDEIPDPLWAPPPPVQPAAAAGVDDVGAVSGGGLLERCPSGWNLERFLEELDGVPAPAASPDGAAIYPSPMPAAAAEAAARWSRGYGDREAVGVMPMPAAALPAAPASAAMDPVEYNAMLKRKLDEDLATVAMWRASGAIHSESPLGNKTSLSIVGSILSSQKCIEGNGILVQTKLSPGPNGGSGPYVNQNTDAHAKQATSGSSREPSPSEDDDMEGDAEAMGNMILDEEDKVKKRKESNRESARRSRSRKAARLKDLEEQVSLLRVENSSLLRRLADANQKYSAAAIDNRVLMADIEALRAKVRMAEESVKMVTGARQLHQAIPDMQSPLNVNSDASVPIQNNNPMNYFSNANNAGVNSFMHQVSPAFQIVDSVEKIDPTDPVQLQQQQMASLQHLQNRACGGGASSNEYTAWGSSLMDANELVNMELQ
# Assay: protein-binding microarray (RPBM); PBS, 2% BSA, 51.3 ng/ul salmon testes DNA, 50 uM zinc acetate, 200 nM TF, 25 C, 1 h; high values mean tight binding
# Settings: protein: recombinant; tags: N-terminal polyhistidine and DsRed monomer fusion (pET32a); chain copies: 2; label: CyDye5-dUTP incorporated in the synthesized complementary strand; 3' TTTTT single-stranded linker to array surface; dsDNA, one strand shown
# Procedure, shortened: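 Transcription factors were made in E. coli BL21-CodonPlus as N-terminal fusions to a polyhistidine tag and DsRed, then purified on Ni–NTA. After primer extension with Cy5-dUTP and blocking with 2% BSA, a custom Agilent array was exposed for 1 h at 25 °C to 200 nM protein in PBS, 2% BSA, salmon testes DNA and 50 µM zinc acetate. Washed arrays were scanned on an Axon 4000B, and the binding signal is per-feature fluorescence intensity in arbitrary units.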
row,Sequence,binding signal
1,TGTAGTGTTACAGTATGCCACGTCATCATGCTACGCTATTCGGAGTCACCTAGTGCAG,43900 fluorescence intensity (a.u.)
2,GTAAGGCGTCCATGTGATGTCATTGTTGATGGGCAAGTGCCGGAGTCACCTAGTGCAG,6430 fluorescence intensity (a.u.)
3,TTATGATGTAATTAGGCTCAAAAGATTCGTCTCGCAATTTCGGAGTCACCTAGTGCAG,44200 fluorescence intensity (a.u.)
4,TACAAAATCATCCATCAACCGCAAAATCAGATATCGACCGCGGAGTCACCTAGTGCAG,3800 fluorescence intensity (a.u.)
5,ACTTTCACAAAACTATACACATATCACTTTTCAATAAATACGGAGTCACCTAGTGCAG,19900 fluorescence intensity (a.u.)
6,TTGGCCGGTAACGCGTCATGACTCATGAGCTACTGGACTTCGGAGTCACCTAGTGCAG,9990 fluorescence intensity (a.u.)
7,ACCACCCGAGACGCGACGTGGCGGCGGGCATGCAGCACCCCGGAGTCACCTAGTGCAG,5050 fluorescence intensity (a.u.)
8,GCGTGGTGCGTATCGTGCTCATCGCATCGGCCTCCGTATACGGAGTCACCTAGTGCAG,40000 fluorescence intensity (a.u.)
9,AATGTAAGTCATTCTAGCATTTCTCATTAACATCAATATGCGGAGTCACCTAGTGCAG,3240 fluorescence intensity (a.u.)
10,GCTGAGATATAGTTGCCACGTAAGCGCCACGTCAATGCTACGGAGTCACCTAGTGCAG,33000 fluorescence intensity (a.u.)
11,TTTTCAATTGTACATTGAGTCATTGACAATGCACAATTTACGGAGTCACCTAGTGCAG,3680 fluorescence intensity (a.u.)
12,ACTAGGATGTCACAACAGCCAAACCATCCATATACTGCCACGGAGTCACCTAGTGCAG,3170 fluorescence intensity (a.u.)
13,GGCTTCGGCCAGCTAGCCGCCACGTCTCCGCCGGTTTTAACGGAGTCACCTAGTGCAG,8270 fluorescence intensity (a.u.)
14,CGAGAGCGAACGGCCGTCTGCCACGTCACTTTCGCCACCCCGGAGTCACCTAGTGCAG,41900 fluorescence intensity (a.u.)
15,ATTTGCGCTGATATATTATCTAACGTGACACGATTAATCCCGGAGTCACCTAGTGCAG,6030 fluorescence intensity (a.u.)
16,TTCATTGACCGAGAACGATAGCACGCATCACATCAGCATCCGGAGTCACCTAGTGCAG,3250 fluorescence intensity (a.u.)
17,AGACAAATAATTCCCTTTGCCATGCCTGTCAGTTAGGGAACGGAGTCACCTAGTGCAG,3500 fluorescence intensity (a.u.)
18,GAAAGGAAGAGGTGGAGGAAGTGAGACCCACTGACTTGTGCGGAGTCACCTAGTGCAG,24500 fluorescence intensity (a.u.)
19,AATAAGTAAGGTGGTTTTAAAATTTGGGGAGAGCTAACAGCGGAGTCACCTAGTGCAG,39100 fluorescence intensity (a.u.)
20,TCCGTGCTACAGCTAGCTACAGATATGTAGTCCGTCATTCCGGAGTCACCTAGTGCAG,45200 fluorescence intensity (a.u.)
21,TGCGAGGTGGTGGTGATTGCTTCGTCGGCTGTTGATTTCTCGGAGTCACCTAGTGCAG,3300 fluorescence intensity (a.u.)
22,CCGGCGTGGCGACGTCAGTACTCTCTTCTGCTTCATTTCTCGGAGTCACCTAGTGCAG,7490 fluorescence intensity (a.u.)
23,CATTATACTGTTCATAAACATGAATATCACAACCTGTTCTCGGAGTCACCTAGTGCAG,21100 fluorescence intensity (a.u.)

row,Sequence,binding signal
1,TCCGTGACACCGTGACAGCGTGGACGTTCATAACCTTCCACGGAGTCACCTAGTGCAG,9010 fluorescence intensity (a.u.)
2,GGAGGTGGGGATGGTGGGAGGTTTTGGTTTGGTAAAATAGCGGAGTCACCTAGTGCAG,4910 fluorescence intensity (a.u.)
3,TGCACTATTCTATATTATATTATGCAAGTTTATTTTACGACGGAGTCACCTAGTGCAG,3260 fluorescence intensity (a.u.)
4,AAAATATATTACTACCTCCGTTTCATATTATAAGACTTTCCGGAGTCACCTAGTGCAG,65400 fluorescence intensity (a.u.)
5,CCCATTGCTGTCTCTACCATGTGTCATCTTCCAATAAGCACGGAGTCACCTAGTGCAG,4950 fluorescence intensity (a.u.)
6,GAGTTGTGCAGCCAAGTCAGCTGCACATGGGGAACAAGCGCGGAGTCACCTAGTGCAG,6520 fluorescence intensity (a.u.)
7,GCCACACCCACACTGACACACATATACAAGCCAGAGAGATCGGAGTCACCTAGTGCAG,3280 fluorescence intensity (a.u.)
8,AGTGTCAGTACACACACTAGCTTCTCTCACCGGCTCTCCGCGGAGTCACCTAGTGCAG,3210 fluorescence intensity (a.u.)
9,ACAAGCCACGTAGGCGCCACGTCAGCCAAAACCGCCTTCACGGAGTCACCTAGTGCAG,44100 fluorescence intensity (a.u.)
10,TTCTGTAACTTTTCCAACTCACCTTCCTCGCTTCCCACGCCGGAGTCACCTAGTGCAG,4820 fluorescence intensity (a.u.)
11,AAATAGAAAGCCCAAACGGATATTTCTTCCTGAGAGCCACCGGAGTCACCTAGTGCAG,35600 fluorescence intensity (a.u.)
12,GCTGAGCTGAGCTGATATGATCAACACAGTGCAGACTTGGCGGAGTCACCTAGTGCAG,3710 fluorescence intensity (a.u.)
13,ACTTATGATATGAAACGGAGAGAGTAGTAGATAAGATTTTCGGAGTCACCTAGTGCAG,28400 fluorescence intensity (a.u.)
14,CCAAGTTCGGCTGGTCGCCACGCCACCCATCTCCATCTTCCGGAGTCACCTAGTGCAG,4140 fluorescence intensity (a.u.)
15,GAGAAAGGAACAACTACAAAAGACACACATATATACTATGCGGAGTCACCTAGTGCAG,39400 fluorescence intensity (a.u.)
16,CTATATATGTGACGCTGACGTTCCTCATCTCCCAAGCTGCCGGAGTCACCTAGTGCAG,7040 fluorescence intensity (a.u.)
17,AAGAGGATGGCTGGGAGGATGACATGTGGAGCCCACATGGCGGAGTCACCTAGTGCAG,4450 fluorescence intensity (a.u.)
18,AGACCCAAGTCACTCTCTCCGCTCCAGTCTCCACTCTCCACGGAGTCACCTAGTGCAG,23100 fluorescence intensity (a.u.)
19,CGGTGGTTTTGGCTGACGTGGCACCTATGTGGCAAATTTGCGGAGTCACCTAGTGCAG,7870 fluorescence intensity (a.u.)
20,AGAGGTACGTAAAATGACACATGTGCCTCTTCATACGCTCCGGAGTCACCTAGTGCAG,3150 fluorescence intensity (a.u.)
21,ATGCAGCCACACGGATGTTGGACGTCATTGTCTATAGTGTCGGAGTCACCTAGTGCAG,4580 fluorescence intensity (a.u.)
22,TACAGCGTCATTGCAAGAATGGTGACGGGGTTTGAGGTTGCGGAGTCACCTAGTGCAG,6110 fluorescence intensity (a.u.)
23,CTCATTTGAACACATGTACACTACTAATCCTCGTTCTGGACGGAGTCACCTAGTGCAG,39200 fluorescence intensity (a.u.)

# From paper PMC7819943, “Rice protein-binding microarrays: a tool to detect cis-acting elements near promoter regions in rice”
